ST2 inh = blocks human ST2 binding to IL-33. AlphaLISA ST2-Fc/biotin-IL-33 interaction, 1 h. inhibition, % for hits at 17 µM. 2.3% of 78,000 active. AID 1259354; in the data active = inhibition above about 30%
Target sequence (Q01638 whole entry, looked up): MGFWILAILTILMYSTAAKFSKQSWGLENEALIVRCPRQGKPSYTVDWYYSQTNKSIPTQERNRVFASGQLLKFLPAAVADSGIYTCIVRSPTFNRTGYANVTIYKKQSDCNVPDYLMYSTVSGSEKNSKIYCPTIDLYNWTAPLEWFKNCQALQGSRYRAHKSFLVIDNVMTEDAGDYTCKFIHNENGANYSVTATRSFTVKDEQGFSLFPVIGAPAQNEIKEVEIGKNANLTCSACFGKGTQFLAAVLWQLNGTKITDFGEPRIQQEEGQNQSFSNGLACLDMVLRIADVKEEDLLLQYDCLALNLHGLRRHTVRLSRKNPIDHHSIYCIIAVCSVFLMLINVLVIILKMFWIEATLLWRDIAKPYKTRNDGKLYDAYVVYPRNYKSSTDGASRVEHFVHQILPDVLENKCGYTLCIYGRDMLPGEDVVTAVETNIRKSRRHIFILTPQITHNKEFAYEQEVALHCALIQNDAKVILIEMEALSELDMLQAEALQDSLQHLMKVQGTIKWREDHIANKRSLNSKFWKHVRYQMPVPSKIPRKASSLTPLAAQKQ
A number is an active result; ! = not confirmed by another sample. Only a selection was taken, and hits are over-represented in it overall.

CCOc1cc2c(cc1OCC)C(c1ccc(Br)cc1)OC(=O)C2 (centres undefined) was read as ST2 inh inactive.
Ic1ccc(-c2csc(Nc3ccc4c(c3)OCO4)n2)cc1 was read as ST2 inh inactive.
`CC1CC(NC(=O)c2ccc(Br)cc2)CC(C)(C)C1` (centres undefined) gave ST2 inh inactive.
FC(F)(F)c1cccc(N2CCN(C3CCCN(Cc4cnc[nH]4)C3)CC2)c1 (centres undefined) was read as ST2 inh inactive.
Screening O=C(O)c1ccc(CN2CC(c3cccnc3)C2)cc1 returned ST2 inh inactive.
COc1ccc(NS(=O)(=O)c2cccc(C(=O)Nc3ccccc3C(=O)O)c2)cc1 was read as ST2 inh inactive.
For CC(=O)NC(=O)c1cc2ccccc2oc1=Nc1ccc(C#N)cc1 the results were ST2 inh inactive.
Screening COc1cc(/C=C2\C(=O)N(c3ccc(Cl)c(C(=O)O)c3)N=C2C)cc(Br)c1O returned ST2 inh 75%.
COC(=O)C(C)Sc1nc2c(c(=O)n1-c1ccc(C)cc1)SCC2 (centres undefined) was read as ST2 inh inactive.
Screening CSc1nnnn1-c1ccccc1 returned ST2 inh inactive.
For Cc1ccc(S(=O)(=O)N2CCC(n3c(C)nc4cccnc43)CC2)cc1C the results were ST2 inh inactive.
Screening CC1CCc2oc3ccc(NS(=O)(=O)c4ccc(F)cc4)cc3c2C1 (centres undefined) returned ST2 inh inactive.
Screening Cn1cc(CN(Cc2ccncc2)C[C@@H]2CCC(=O)N2)c(-c2cccc(Cl)c2)n1 returned ST2 inh inactive.
`O=C(Nc1ccc(F)cc1)c1ccc(Cl)c(Cl)c1` gave ST2 inh inactive.
`Clc1ccc(OCCCCN2CCCC2)c(Br)c1` gave ST2 inh inactive.
Cc1csc2ncc(C(=O)Nc3ccon3)c(=O)n12 was read as ST2 inh 97%!.
For Cc1ccc(-n2cccc2)cc1[N+](=O)[O-] the results were ST2 inh 31%.
`COc1cccc(OCCOc2ccc(/C=C3\C(=O)NN(c4ccccc4)C3=O)cc2)c1` gave ST2 inh inactive.
`CN(CCC1CCOCC1)C(=O)CC1C(=O)NCCN1Cc1cccc2ccccc12` (centres undefined) gave ST2 inh inactive.
CCOc1cc(/C=C2/NC(=O)NC2=O)ccc1OCc1ccccc1C#N was read as ST2 inh inactive.
For Cc1ccc(C)c(C2C(C#N)=C(N)OC3=C2C(=O)CCC3)c1 (centres undefined) the results were ST2 inh inactive.
`O=C(Nc1cccc(F)c1)C1CCN(S(=O)(=O)c2cccc3cccnc23)CC1` gave ST2 inh inactive.
Nc1c(C(=O)Nc2cccc(C(F)(F)F)c2)sc2nc3c(cc12)CCCCC3 was read as ST2 inh 42%.
`Cc1cc(C)c(S(=O)(=O)N2CCCC2=O)c(C)c1` gave ST2 inh inactive.
For CSc1ncc(C(=O)N[C@@H]2C[C@H]3C(=O)N(C)CC(=O)N3C2)cn1 the results were ST2 inh inactive.
COc1cccc2cc(-c3nc(-c4ccc(Br)cc4)cs3)c(=O)oc12 was read as ST2 inh inactive.
For Cc1nnsc1CN(C)C(=O)CCC(=O)NC1CCCC1 the results were ST2 inh 97%.
`COc1ccc(-c2[nH]c3ccccc3c2C(C[N+](=O)[O-])c2ccco2)cc1` (centres undefined) gave ST2 inh inactive.
COc1cccc(N2C(=O)CC(Nc3ccc(N4CCOCC4)cc3)C2=O)c1 (centres undefined) was read as ST2 inh 47%.
COc1ccccc1C1Nc2ccc(C(=O)c3ccccc3)cc2NC2=C1C(=O)CC(C)(C)C2 (centres undefined) was read as ST2 inh 31.0%.
NS(=O)(=O)c1ccc(NC(=O)c2ccccc2[N+](=O)[O-])cc1 was read as ST2 inh 32%.
O=C1c2cccc3cccc(c23)N1S(=O)(=O)c1ccccc1 was read as ST2 inh inactive.
For CCn1c2ccccc2c2cc(CN3CCN(Cc4ccccn4)CC3)ccc21 the results were ST2 inh inactive.
Screening Cc1cc(N(C)C)cc(C)[n+]1OC(=O)N1CCCCC1 returned ST2 inh inactive.
For Cc1ccc(/C=C(/C#N)c2nc(-c3ccc(Cl)c(Cl)c3)cs2)o1 the results were ST2 inh inactive.
`COc1ccccc1/C=C1\C(=O)N(c2ccc(Cl)c(Cl)c2)N=C1C` gave ST2 inh inactive.
`CN(Cc1ccccc1)C(=O)C[C@@H]1O[C@H](CNC(=O)NC2CCCCC2)[C@@H](O)[C@H]1O` gave ST2 inh inactive.
`COc1ccc(-c2csc(NC(=O)C3CC=CCC3C(=O)O)n2)cc1` (centres undefined) gave ST2 inh inactive.
Nc1nonc1-c1nc2ccccc2n1CC(=O)Nc1ccc(Cl)c(Cl)c1 was read as ST2 inh inactive.
Cc1ccc(OCC(O)CN2CCCC(C)C2)c(C)c1 (centres undefined) was read as ST2 inh inactive.
Cc1ccc2oc(-c3ccc(F)cc3)nc2c1 was read as ST2 inh inactive.
Screening O=C(CCN1CCCCO1)N1CC[C@@H](c2ccc3c(c2)OCO3)[C@H](O)C1 returned ST2 inh inactive.
`CCOc1ccc(C(=O)Nc2cccc(Cl)c2)cc1Br` gave ST2 inh inactive.
O=C(c1ccccc1F)N1CCN(c2ccc([N+](=O)[O-])c3cccnc23)CC1 was read as ST2 inh 35%.
COc1ccc(OCCOc2cccc(C=O)c2)cc1 was read as ST2 inh inactive.
For Cc1ccc(S(=O)(=O)N2C/C(=C\c3ccccc3)c3c2cc([N+](=O)[O-])cc3[N+](=O)[O-])cc1 the results were ST2 inh 35%.
For CC1CCCC(C)N1CCNC(=O)c1ccc2c(c1)ncn2C1CCCC1 (centres undefined) the results were ST2 inh inactive.
For Cc1ccc(N2NC(=O)/C(=C/c3ccc(Cl)c([N+](=O)[O-])c3)C2=O)cc1C the results were ST2 inh inactive.
For COc1ccc(OC)c(/C=C2\N=C(c3ccc(OC)c([N+](=O)[O-])c3)OC2=O)c1 the results were ST2 inh inactive.
`Cc1ccc2oc(-c3cc(N)ccc3O)nc2c1` gave ST2 inh 45.0%.
Screening CCCS(=O)(=O)N1CCCC(C(=O)NC2CC2)C1 (centres undefined) returned ST2 inh inactive.
`COc1ccccc1/C=C/C1=NC(=C\c2ccc(Cl)c(Cl)c2)/C(=O)O1` gave ST2 inh inactive.
Screening C=C(C)CN1CCN(c2ncnc3sc4c(c23)CC(C)CC4)CC1 (centres undefined) returned ST2 inh inactive.
For CC1=NN(c2ccc(Cl)c(C(=O)O)c2)C(=O)/C1=C\c1ccc(Br)cc1 the results were ST2 inh inactive.
`COc1ccc(N=Cc2cc3c(cc2O)OC(N)=C(C#N)C3c2cccc(F)c2)cc1` (centres undefined) gave ST2 inh 33%.
`Cc1cc([N+](=O)[O-])nn1CCCC(=O)Nc1sc2c(c1C(=O)OC(C)C)CCCC2` gave ST2 inh inactive.
For Nc1ncnc2c1ncn2CCOc1ccccc1 the results were ST2 inh inactive.
`Cc1csc2ncc(C(=O)Nc3ccc(Cl)cc3)c(=O)n12` gave ST2 inh inactive.
Cc1cc(=O)oc(C)c1C(=O)NC1CCCC1 was read as ST2 inh inactive.
For Cc1ccc(/C=C(\C#N)c2nc3ccc(C)cc3[nH]2)cc1 the results were ST2 inh 32%.

Screens: PubChem, Paczesny and Yang Labs, IUPUI and University of Michigan
